Reference: PubChem BioAssay AID2017 (National Center for Advancing Translational Sciences (NCATS), 2009)
Inconclusive results are not listed. A number with no mark means an inactive call. The call rests on the fitted dose curve; in most records, active means well fitted curve in the direction sought with a large enough effect; inconclusive means small, poorly fitted or top-dose-only effect, or another doubt; inactive means no such curve, though single readings can be large or run the other way.

System: 4-diphosphocytidyl-2-C-methyl-D-erythritol kinase IspE (bacterial, species not stated)
Test: Confirmatory Assay for Inhibitors of Human Galactokinase (GALK): CDP-Me assay counterscreen
Details: ATP depletion, Kinase-Glo luminescence; series mostly up to 115 µM; activity change, negative = inhibition: at the top concentration
Description: NIH Molecular Libraries Probe Production Centers Network [MLPCN] NIH Chemical Genomics Center [NCGC] MLPCN Grant: R03 MH085689-01 Assay Submitter (PI): Kent Lai (University of Utah School of Medicine, 50 N Mario Capecchi Drive, Salt Lake City, UT 84132) NCGC Assay Overview The GHMP kinase family is a unique class of important enzymes that plays an essential role in many metabolic processes. It contains more than 170 protein members among which are the galactokinase (GALK) and the CMK enzymes. GALK plays a crucial role in galactose processing and is a potential therapeutic target for Classic Galactosemia (OMIM: 230400). CMK is involved for the non-mevalonate synthesis of isoprenoids precursors and natural products like sterols or ubiquinones which are important to many biological functions. Although the sequence identity between GALK and CMK is low, the three-dimensional structures and active sites are highly similar. Therefore to determine the validity and selectivity of an active compound observed in the GALK qHTS screen (AID: 1868), a bioluminescent counter-screen targeting bacterial CMK was developed. In addition, because the mevalonate independent synthesis of isoprenoids are more prevalent in opportunistic pathogens such as bacteria, CMK is a potential novel therapeutic target where selective inhibitors could be used to determine potential antibacterial effects. The CMK (provided by Kent Lai) was assayed using ATP and 4-diphosphocytidyl-2-C-methyl-D-erythritol (CDP-ME; Echelon, cat# I-M052) as substrates. Promega Kinase-Glo Plus (cat# V3774) technology was used to detect the residual ATP following kinetic reaction. Briefly, the Kinase-Glo Plus contains Ultra-Glo [5] luciferase and D-luciferin which generates a bioluminescence signal from the remaining ATP.
NCGC Assay Protocol Summary: Three uL/well of substrate solution (15 uM ATP, 30 uM CDP-ME, 20 mM HEPES pH8.0, 5 mM MgCl2, 40 mM KCl, 1 mM DTT, 0.01% BSA final concentration) was dispensed into 1536-well, assay plates (Greiner, solid white medium-binding plates) with Aurora Discovery BioRAPTR Flying Reagent Dispenser (FRD; Beckton-Dickenson). […] One uL/well enzyme solution (0.25 ug/mL CDP-Me kinase, 20 mM HEPES pH8.0, 5 mM MgCl2, 40 mM KCl, 1 mM DTT, 0.01% BSA final concentration) was then added using the FRD yielding a total kinase reaction volume of 4 uL/ well. After 1 hour of room temperature incubation, 4 uL Kinase-Glo Plus reagent was added for a final assay volume of 8 uL/well. After 1 min, luminescence was detected with the ViewLux plate reader (Perkin Elmer, Waltham, MA) using a 1 sec exposure time and 2x binning settings.

Structure (SMILES) | activity change, negative = inhibition
Cc1nc(NS(=O)(=O)c2ccc(Cl)s2)c2c3c(sc2n1)CCCC3 | 1.29%
N#C/C(=C(/O)Cc1cccc2ccccc12)c1nc2ccccc2s1 | -0.506%
COC(=O)c1ccc(CSc2ccc3nnc(-c4ccccn4)n3n2)o1 | -0.879%
Cc1ccc(F)c(NC(=O)/C(C#N)=C(\O)c2ccc(C(C)(C)C)cc2)c1 | -5.97%
CS(=O)(=O)c1ccc2c(c1)sc1nc(=O)c(/C=C3/C=CC(=O)C(O)=C3)c(N)n12 | -7.97%
CCOC(=O)C1(Cc2cccc(F)c2)CCN(C(=O)COC)CC1 | 2.45%
S=c1[nH]nc(Cc2sc(-c3ccccc3)nc2-c2ccccc2)o1 | 1.28%
COc1ccc(-n2nnc3c(=O)n(CC(=O)N4CCC(C)CC4)cnc32)cc1 | 1.87%
COCc1cc(CN2CCCC2)c(O)c2ncccc12 | 2.55%
O=C(O)c1cccc(S(=O)(=O)N2CCC(n3nnc4cc(C(F)(F)F)ccc43)CC2)c1 | 1.46%
CC1=NN(c2ccccc2)C(=O)/C1=C/c1c(O)n(-c2ccc(F)c(Cl)c2)[nH]c1=O | -6.6%
C[C@H](NC(=O)C1CCC(CNC(=O)[C@@H]2CCCN2C(=O)OC(C)(C)C)CC1)C(=O)O (stereo not given in full) | 3.35%
Cc1ccc(S(=O)(=O)/N=C2/NC(=O)/C(=C\c3cc(Br)cc(Br)c3O)S2)cc1 | -13.1%
CCS(=O)(=O)C1=NSC2=NC(=O)/C(=C\c3ccc(OS(=O)(=O)c4ccccc4)c(OC)c3)C(=N)N21 | -10.4%
COc1cc(/C=C2\C(=O)ON=C2c2ccccc2)cc(Br)c1O | -2.63%
CCOc1cc(/C=C2/C(=N)N3C(=NC2=O)SN=C3S(C)(=O)=O)ccc1OS(=O)(=O)c1ccccc1 | -4.75%
O=C1/C(=C\c2cc(Cl)c(O)c(Cl)c2)SC(=S)N1Cc1ccccc1 | 3.14%
N#C/C(=C\c1coc2ccc(O)cc2c1=O)C(=O)Nc1nc2ccccc2s1 | -9.89%
O=C1/C(=C\c2ccc(O)c(O)c2)C(c2ccccc2)=NN1c1ccccc1 | 6.47%
CCN1CCN(CCNC(=O)c2ccc3nc(-c4cccc(C)c4)c(-c4cccc(C)c4)nc3c2)CC1 | -1.48%

Structure (SMILES) | activity change, negative = inhibition
O=c1[nH]c(/C=C/c2ccc([N+](=O)[O-])cc2)c([N+](=O)[O-])c(=O)[nH]1 | -4.01%
C=CCN1C(=O)/C(=C/c2ccc(OC(C)=O)c(OCC)c2[N+](=O)[O-])SC1=S | -15.3%
O=C1C=C(N(CCO)Cc2ccccc2)c2ccccc2C1=O | -28.7%
CCOc1cc(/C=C2\C(=O)ON=C2c2ccccc2)cc(Br)c1O | 2.32%
CCS(=O)(=O)C1=NSC2=NC(=O)/C(=C\c3ccc(OS(=O)(=O)c4ccccc4)cc3)C(=N)N21 | -13.2%
CCS(=O)(=O)C1=NN2C(=N)/C(=C\c3ccc(OS(=O)(=O)c4ccccc4)cc3)C(=O)N=C2S1 | -28.5%
O=C1C=CC2=C3c4cc(O)c(O)cc4CC3(O)COC2=C1O (stereo not given) | -6.18%
O=S(=O)(NCc1cccs1)c1ccc(Br)s1 | 2.41%
CC(=O)c1ccc(NC(=S)Nc2cccc3cnccc23)cc1 | -3.41%
Cc1[nH][nH]c(=O)c1C(c1ccc(-c2ccc(Cl)c(C(=O)O)c2)o1)c1c(C)[nH][nH]c1=O | -6.09%
Cc1nn(Cc2noc(C(=O)NCC3CCCO3)n2)c(C)c1Br (stereo not given) | -0.906%
Cc1snc(S(=O)(=O)/C(C#N)=N/Nc2ccc(C(F)(F)F)cc2)c1C#N | -2.03%
O=C(NCCc1ccccc1)c1ccc2c(=O)[nH]c3c(C(=O)NCC4CCCO4)sc(=S)n3c2c1 (stereo not given) | -12.4%
CCOC(=O)c1c(C)[nH]c2c1-c1ccccc1C(=O)C2=O | -7.25%
CC(C)OC(=O)C(C(=O)C(F)(F)F)c1cc(NS(=O)(=O)c2ccc3ccccc3c2)c2ccccc2c1O (stereo not given) | 0.739%
O=C1CCCC2=C1C1(CCCCC1)N=C(Nc1nc3ccccc3o1)N2 | -2.3%
N#C/C(=C(/O)c1cc2ccccc2o1)c1nc2ccccc2s1 | -3.31%
O=C1ON=C(c2ccccc2)/C1=C/c1ccc(O)c(O)c1 | 2.47%
O=C(COc1ccccc1/C=C\c1[nH]c(=O)[nH]c(=O)c1[N+](=O)[O-])Nc1ccccc1 | -1.25%
CS(=O)(=O)C1=NSC2=NC(=O)/C(=C\c3ccc(OS(=O)(=O)c4ccccc4)cc3)C(=N)N21 | -8.39%
